The source of these data is PubChem BioAssay (NCI).

The structures appear in SMILES notation. Compounds without any hit were thinned out: in the full panel of roughly 83,000, 20% have a hit.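 Assay: single dose, 48 h. Readout: percent growth (0 = no net growth; negative = cell death). Active: <10.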 The source made the active and inactive calls.

The subject of this test is NCI-H23 lung. Description: NCI-60 one-dose screen, 48 h (100 = growth as untreated, 0 = no growth, -100 = all killed). The following applies: 10 µM unless noted. As to the method:
Growth inhibition of the NCI-H23 human Non-Small Cell Lung tumor cell line is measured as a screen for anti-cancer activity. Cells are grown in 96 well plates and exposed to the test compound for 48 hours. Compounds are tested at a single concentration, which is 10^-5 M for most compounds. The reported endpoint is percent growth (GI% or GIPRCNT), where numbers from 0 - 100% represent growth inhibition, and numbers from -100% - 0 represent cell death. For example, a value of 40 represents 60% growth inhibition. A value of 0 means no net growth occurred over the course of the experiment. A value of -40 indicates 40% of cells at the beginning of the experiment died by the end of the experiment. A value of -100 means all cells are dead at the end of the experiment.
NCI-60 Human Tumor Cell Lines Screen was performed using the standard one-dose NCI protocol, which is described in more detail at https://dtp.cancer.gov/discovery_development/nci-60/default.htm.
Compounds with GIPRCNT values below 10 were considered active. Activity score was based on GIPRCNT using the following formula: […]
Score is 0 for GIPRCNT values of 100 or above, 50 for GIPRCNT values of 0, and 100 for GIPRCNT values of -100.
With `COc1cc2c(=O)[nH]c3cc([N+](=O)[O-])ccc3c2cc1[N+](=O)[O-]`, the growth was 55.4% (inactive).

On to `CCCCCCCCCCCCNC(=S)N/N=C/c1ccccc1O`, for which the growth was 60.9% (inactive).

For `CCCCOC(=O)c1c(C)[nH]c(/C=C2\N=C(c3ccc[nH]3)C=C2OC)c1C`, the growth was -11.3% (active).

With `CC1Cc2c(Cl)ncnc2N(C)c2ccc(O)cc21` (stereo not given), the growth is 45.7% (inactive).

With `COc1cc(-c2cc(-c3ccc(Nc4ncnc5cc(Cl)ccc45)cc3)nc(N3CCCCC3)n2)cc(OC)c1OC`, the growth is 102% (inactive).

In the case of `O=C1COCCN1c1ccc(Nc2nc(Cl)nc(N3CCOCC3)n2)cc1`, the growth was 96.5% (inactive).

As for `c1ccc2c(c1)CN(CCCN1CCOCC1)C2`, the growth was 99.6% (inactive).

On to `COc1cc(-c2nc(SCCC(C)C)nc(Nc3ccccc3)c2C#N)cc(OC)c1OC`, for which the growth was 97.1% (inactive).

Consider `CCOc1ccc(S(=O)(=O)Nc2ccc3c(c2)N(S(=O)(=O)CC)CCC3)cc1`, for which the growth was 87.5% (inactive).

As for `NC(=S)Cc1ccccc1`, the growth was 102% (inactive).

`CN(C)Cc1ccc[nH]1`: the growth was 93.2% (inactive).

Take `CCN(CC)c1ccc2cc(C(Nc3ccc(Cl)cc3)c3nnnn3C(C)(C)C)c(=O)oc2c1` (stereo not given): the growth was 95.6% (inactive).

As to `Cc1ccccc1-n1nnc(C(=O)Nc2nc3ccc(F)cc3s2)c1C`, the growth is 55.7% (inactive).

In the case of `COc1ccc(C2CC(c3ccc4ccccc4c3)=NN2c2nc(O)c(C3=c4cc(OC)ccc4=NC3=O)s2)cc1` (stereo not given), the growth was -29.8% (active).

Regarding `CCCCCCCCCCCCCC[n+]1cccc(C(N)=O)c1`, the growth is 13.9% (inactive).

`O=C(O)c1ccccc1C(F)(F)F`: the growth is 66.7% (inactive).

Take `O=C1/C(=C/c2ccc(OCc3ccccc3)cc2)Oc2cc(OCCN3CCCCC3)ccc21`: the growth is 74.5% (inactive).

For `COc1ccc(OC)c(NC=O)c1`, the growth was 101% (inactive).

Turning to `CCC(C)[C@H](NC(=O)NC(=O)NC(=O)CI)C(=O)OC` (stereo not given in full), the growth was 82.3% (inactive).

As for `O=c1cc(-c2ccccc2)oc2c(O)c(O)ccc12`, the growth was 57.6% (inactive).

Regarding `O=C(O)CSCc1nnc2n(Cc3ccccc3)c(=O)c3c4c(sc3n12)CCCC4`, the growth is 90.8% (inactive).

Take `Oc1c(CNCCNCc2cc(Cl)cc(Cc3ccccc3)c2O)cc(Cl)cc1Cc1ccccc1`: the growth was 17.4% (inactive).

On to `CCCCOC(=O)c1cccc([N+](=O)[O-])c1`, for which the growth is 101% (inactive).

For the molecule `CCn1cc(-c2ccnc(NCCNS(=O)(=O)c3ccc(Br)cc3)c2)c(-c2cccc(OC)c2)n1`, the growth was -96.1% (active).

`COc1c(C(C)=O)c(OCCCCOc2c(C(C)=O)c(OC)c3ccoc3c2OC)c(OC)c2occc12`: the growth is 68.8% (inactive).

Turning to `COc1ccc(CC(C#N)c2ccc(Cl)cc2)cc1` (stereo not given), the growth is 77.2% (inactive).

As to `CCOc1ccc(/C=C(\C#N)c2cc3ccccc3[nH]2)cc1`, the growth is 78.6% (inactive).

Regarding `O=C(NCCO)c1cccnc1`, the growth was 102% (inactive).

As for `CNc1cc(C(=O)O)nc(NC)n1`, the growth is 100% (inactive).

As for `O=C(COc1cccc(/C=C2\Oc3ccccc3C2=O)c1)c1ccc([N+](=O)[O-])cc1`, the growth was 79.9% (inactive).

For the molecule `C=CCCCCCCCCC(=O)OC(C)C`, the growth is 98.4% (inactive).

Take `Cc1cc(C)c(O)c(CNCCCNCc2cc(C)cc(C)c2O)c1`: the growth is 81.7% (inactive).

In the case of `COC(=O)c1cc2c(=O)[nH]cc3c2c(n1)CCC3`, the growth is 106% (inactive).

Take `COc1cc(C)cc2oc3oc(=O)c(-c4nc5ccccc5s4)cc3c(=O)c12`: the growth was 96.9% (inactive).

With `CC1Cc2ccc(OCCN(C)C)cc2C1=O` (stereo not given), the growth was 103% (inactive).

Take `N#Cc1ccc(-c2ccc(COc3ccc(CC4SC(=O)NC4=O)cc3)cc2)cc1` (stereo not given): the growth is 50.7% (inactive).

For `c1coc2occoc=2o1`, the growth is 104% (inactive).

With `Cc1ccc(-c2cc(-c3ccc(C)cc3)nc(NCCNc3ccnc4cc(Cl)ccc34)n2)cc1`, the growth was -12% (active).

Regarding `O=C(CCN1CCCCC1)c1ccc2ccccc2c1`, the growth was 103% (inactive).

On to `O=C(NCc1ccccc1)C(Cl)Cl`, for which the growth is 104% (inactive).
